The source of these data is PubChem BioAssay AID720631 (The Scripps Research Institute Molecular Screening Center, 2013).

The structures appear in SMILES notation. The list shows a part of the results. A number with no mark means an inactive call. Calls of active or inactive are those of the source.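 Rule for the calls: active = inhibition above the mean of compounds lying within the control limits plus 3 SD (cut at about 16% in these data); inactive = the rest.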

For this assay, the target named is Fibrinogen beta chain (Homo sapiens) (UniProt P02675). As to the kind of experiment: Tn6 displacement from DD(E) complex – biochemical, fluorescence polarization, human fibrin, Tn6 probe, confirmation (AID 720631).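 Note: 0% = plate median of compound wells and 100% = inhibitor peptide control.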 The settings on record: FP displacement of TRITC-Tn6 peptide from DD(E); at 8.3 µM; hits give high values; 0% = per-plate median of test wells.
Sequence of Fibrinogen beta chain (Homo sapiens) (P02675 whole entry, looked up): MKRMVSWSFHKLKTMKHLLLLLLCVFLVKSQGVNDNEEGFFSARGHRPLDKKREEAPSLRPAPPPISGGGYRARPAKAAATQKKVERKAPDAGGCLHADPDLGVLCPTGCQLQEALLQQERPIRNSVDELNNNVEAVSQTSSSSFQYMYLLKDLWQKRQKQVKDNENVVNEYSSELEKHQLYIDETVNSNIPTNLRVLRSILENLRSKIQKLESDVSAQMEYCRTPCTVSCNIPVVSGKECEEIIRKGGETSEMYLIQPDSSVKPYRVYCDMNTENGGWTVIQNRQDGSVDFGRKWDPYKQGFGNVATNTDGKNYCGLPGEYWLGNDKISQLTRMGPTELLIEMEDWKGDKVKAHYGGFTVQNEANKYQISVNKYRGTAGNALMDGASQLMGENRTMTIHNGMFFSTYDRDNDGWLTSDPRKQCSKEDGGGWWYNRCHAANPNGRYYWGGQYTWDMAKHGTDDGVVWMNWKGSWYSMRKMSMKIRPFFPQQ
`CONc1nc2nonc2nc1NOC`: the inhibition was -1.66%.
For `Cc1ccc(-c2nn(-c3ccccc3)cc2/C=C/C(=O)Nc2cccc(S(N)(=O)=O)c2)cc1` the value was 4.74%; for `Cc1cc2ccccc2n1CCNC(=O)COc1ccc2ccccc2c1`, 12.1%.
The figure for `Cc1cc(C)c2nc(NC(=O)C3CCCO3)sc2c1` (stereo unspecified) is 4.35%; for `O=c1[nH]n(-c2ccc([N+](=O)[O-])cc2)c(=O)c2ccccc12` it is 12.3%.
On to `O=C(Nc1cccc(-c2nc3ccccc3[nH]2)c1)c1ccc(C(=O)Nc2cccc(-c3nc4ccccc4[nH]3)c2)cc1`, for which the inhibition was 29.2% (active).
The figure for `CCc1ccccc1NC(=S)Nc1cc(OC)c(NC(=O)C(C)C)cc1OC` is -4.51%.
In the case of `CCC1C(=O)NCCN1C(=O)c1ccc2nc(Cc3ccc(OC)cc3)oc2c1` (stereo unspecified), the inhibition is -13.1%.
For `COc1ccc(Nc2nc(-c3cccnc3)nc3ccccc23)cn1` the value was -6.63%; for `O=c1cc(Cn2nnc(-c3ccc(Cl)cc3)n2)nc2sccn12`, -6.19%.
For `Cc1cc2nc3c(=O)[nH]c(=O)nc-3n(C[C@H](O)[C@H](O)[C@H](O)CO)c2cc1C` the value was 12.4%; for `Oc1ccc(N=Cc2sc3ccccc3c2Cl)cc1`, -11.2%.
On to `O=C(CCl)NNc1cccc(Cl)n1`, for which the inhibition was 4.87%.
The figure for `Cc1nn(C)cc1N1C(=O)c2cccc3c(N)ccc(c23)C1=O` is 1.67%; for `Cc1ccc(NC(=O)CN2CCc3ccccc3C2)cc1` it is -6.7%; for `Cc1cc2cc(CNC(=O)c3ccc(S(=O)(=O)N4CCOCC4)cc3)ccc2[nH]1` it is -6.87%.
